Six molecules from the supplement of paper PMC9925115 can be followed below.

This experiment relates to FLX1 + dox-induced PRKAR1A G325D. The experiment is described as follows: difference in log2 fold change of viability vs plate median (dox-induced PRKAR1A G325D minus uninduced); higher = compound less effective when PKA is inhibited. Conditions: concentration: not stated (2 or 5 uM); 5 days. On the procedure: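 For each plate a log2 fold change vs the plate median was derived, and the values without dox were subtracted from those with dox, averaged over three biological replicates.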
For `O=c1[nH]c2ccc(Cl)cc2c(N[C@@H]2CN3CCC2CC3)c1-c1nc2ccccc2[nH]1`, the “difference in log2 fold change of viability” value (from here on “difference in log2 fold change”) was -0.0624. Consider `Cn1cc(C2=C(c3cn(C4CCN(Cc5ccccn5)CC4)c4ccccc34)C(=O)NC2=O)c2ccccc21`, for which the “difference in log2 fold change” value was -0.214.

On to `CC(C)(C)c1cc(C=C(C#N)C#N)cc(C(C)(C)C)c1O` [Tyrphostin 9], for which the “difference in log2 fold change” value worked out at 0.375.

Take `CC(C)(C)c1cc(C=C(C#N)C#N)cc(Br)c1O`: the “difference in log2 fold change” value is 0.78.

As for `CCN1CCN(C(=O)Cc2ccc(Nc3ncc(F)c(Nc4ccc(C(=O)Nc5ccccc5Cl)cc4)n3)cc2)CC1` [Aurora A Inhibitor I], the “difference in log2 fold change” value was -0.138. For the molecule `Cc1ccccc1-n1c(Cn2ncc3c(N)ncnc32)nc2cccc(C)c2c1=O`, the “difference in log2 fold change” value was -0.0566.
